From PubChem BioAssay (Tox21)
Inconclusive results are not listed. Calls of active or inactive are those of the source. Unless noted, calls follow the shape of the dose curve; as a rule, active = well fitted curve in the direction sought with a large enough effect in the repeat runs; inconclusive = weak or mixed curves; inactive = no such curve, though single readings can be large; an effect the other way counts as inactive or inconclusive.

What was measured:
[1] = qHTS assay for small molecule agonists of the p53 signaling pathway (AID 651631; calls by dose curve; also: nearly all actives have a fitted effect of over 15% in size; also: potency is read from the fitted curve at half-maximal effect)
Method in brief: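 HCT-116 p53RE-bla reporter line, 16 h compound treatment at 37 °C, then fluorescence after 2 h with B/G FRET substrate.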

[2] = qHTS assay for small molecules that induce genotoxicity in human embryonic kidney cells expressing luciferase-tagged ATAD5 (AID 651632); also: nearly all actives have a fitted effect of over 15% in size; also: potency is read from the fitted curve at half-maximal effect
Method in brief: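 HEK293T cells carrying luciferase-tagged ATAD5 were given compound or DMSO vehicle and incubated 16 hr at 37C, 5% CO2. Luciferase activity was read after 30 min at room temperature with Amplite; a rise signals genotoxic stress.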

[3] = qHTS assay for small molecule agonists of the p53 signaling pathway - cell viability (AID 651633; calls by dose curve;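 also: p53RE-bla HCT reporter cells with a stable beta-lactamase p53 reporter; series mostly up to about 83 µM; nearly all actives have a fitted effect of over 30% in size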)
Method in brief: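 Viability counter-read: CellTiter-Glo luminescence (30 min, room temperature) in the same p53RE-bla plates. These plates had been exposed to compounds for 16 h at 37 C.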

[4] = qHTS assay for small molecules that induce genotoxicity in human embryonic kidney cells expressing luciferase-tagged ATAD5 - cell viability (AID 651634; calls by dose curve; also: nearly all actives have a fitted effect of over 25% in size)
Method in brief: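 HEK293T cells carrying luciferase-tagged ATAD5, 2,000 cells/well, exposed to compound for 15.5 hr at 37C. Viability read as live-cell protease activity by CellTiter-Fluor fluorescence after 30 min at 37C.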

[5] = qHTS assay for small molecule disruptors of the mitochondrial membrane potential - cell viability (AID 720634; calls by dose curve;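 also: human HepG2 liver cancer cells; series mostly up to about 83 µM; nearly all actives have a fitted effect of over 20% in size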)
Method in brief: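 HepG2 cells, 2,000 per well, attached overnight, then treated 1 hr at 37 C, 5% CO2. Viability read as ATP by CellTiter-Glo luminescence after 30 min at room temperature. Read in the same wells as the m-MPI membrane-potential dye assay.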

[6] = qHTS assay for small molecule disruptors of the mitochondrial membrane potential (AID 720635)
Method in brief: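 Mitochondrial membrane potential tracked with Mito-MPS dye, red aggregates (ex 540/em 590 nm) against green monomers (ex 490/em 535 nm). Compound treatment 1 hr at 37C, dye 30 min in HepG2.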

[7] = qHTS assay to test for compound auto fluorescence at 590 nm (red) in HepG2 cells (AID 720674)
Method in brief: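 1 hr compound incubation on HepG2 cells, 37 C, 5% CO2; plate read ex 540 nm / em 590 nm; intensities reported as Rose Bengal sodium equivalents.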

[8] = qHTS assay to test for compound auto fluorescence at 535 nm (green) in HepG2 cells (AID 720675)
[9] = qHTS assay to test for compound auto fluorescence at 460 nm (blue) in HEK293 cells (AID 720678)
Method in brief: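 Blue read-out at excitation 405 nm and emission 460 nm follows overnight compound exposure of HEK293 cells at 37C in 5% CO2. Activity is given as auto fluorescence equivalency to triamterene.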

[10] = qHTS assay to test for compound auto fluorescence at 590 nm (red) in HEK293 cells (AID 720679)
Method in brief: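 Red channel, Ex/Em 540/590nm; signal expressed as equivalency to Rose Bengal sodium. HEK293, 2,000 cells/well, 10% dialyzed FBS; 23 nL compound pinned after 4-5 hr attachment; overnight 37C/5% CO2 before reading.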
% is scaled to controls: 0 for no effect and ±100 for the full control effect.

CCCCC(CC)COC(=O)CC#N (stereo not drawn)
inactive: Potency [1] | Potency [2] | outcome [3] | outcome [4] | outcome [5] | Potency [6] | outcome [7] | outcome [8] | outcome [9] | outcome [10]

CCCCCCCC(=O)N(C)C
inactive: Potency [1] | Potency [2] | outcome [3] | outcome [4] | outcome [5] | Potency [6] | outcome [8] | outcome [9] | outcome [10]

CCCC(=O)C(CC)Sc1ccoc1C (stereo not drawn)
inactive: Potency [1] | Potency [2] | outcome [3] | outcome [4] | outcome [5] | Potency [6] | outcome [7] | outcome [8] | outcome [9] | outcome [10]

CC(O)CCCCn1c(=O)c2c(ncn2C)n(C)c1=O (stereo not drawn)
inactive: Potency [1] | Potency [2] | outcome [3] | outcome [4] | outcome [5] | Potency [6] | outcome [8] | outcome [9] | outcome [10]

Cc1ccccc1C#N
inactive: Potency [1] | Potency [2] | outcome [3] | outcome [4] | outcome [5] | outcome [7] | outcome [8] | outcome [9] | outcome [10]

N=C(N)N
inactive: Potency [1] | Potency [2] | outcome [3] | outcome [4] | outcome [5] | Potency [6] | outcome [7] | outcome [8] | outcome [9] | outcome [10]

O=P(O)(O)C(O)(Cc1cccnc1)P(=O)(O)O
inactive: Potency [1] | Potency [2] | outcome [3] | outcome [4] | outcome [5] | Potency [6] | outcome [8] | outcome [9] | outcome [10]

C/C(Cl)=C/CCl
inactive: Potency [1] | Potency [2] | outcome [3] | outcome [4] | outcome [5] | Potency [6] | outcome [7] | outcome [8] | outcome [9] | outcome [10]

C=CCn1cc[n+](C)c1
inactive: Potency [1] | Potency [2] | outcome [3] | outcome [4] | outcome [5] | Potency [6] | outcome [7] | outcome [8] | outcome [9] | outcome [10]

COc1ccc2cc(CCC(C)=O)ccc2c1
active: Potency [2] 4.52 µM
inactive: Potency [1] | outcome [3] | outcome [4] | outcome [5] | Potency [6] | fluorescence, relative to Rose Bengal [7] -0.0879% [at 18.6 µM] | fluorescence, % of fluorescein control [8] -0.11% [at 18.6 µM] | fluorescence, % of triamterene [9] 0.0581% [at 18.6 µM] | fluorescence, % of fluorescent control [10] 0.875% [at 18.6 µM]

COc1cc(C(=O)NC2CCCNC2)cc(OC)c1OC (stereo not drawn)
inactive: Potency [1] | Potency [2] | outcome [3] | outcome [4] | outcome [5] | Potency [6] | outcome [7] | outcome [8] | outcome [9] | outcome [10]

CCNC(=O)C(C)OC(=O)Nc1ccccc1 (stereo not drawn)
inactive: Potency [1] | Potency [2] | outcome [3] | outcome [4] | outcome [5] | outcome [7] | outcome [8] | outcome [9] | outcome [10]

C[C@@H](CN1CC(=O)NC(=O)C1)N1CC(=O)NC(=O)C1
inactive: Potency [1] | Potency [2] | outcome [3] | outcome [4] | outcome [7] | outcome [8] | outcome [9] | outcome [10]

CCCCC(CC)CCC(CC(C)C)OS(=O)(=O)O (stereo not drawn)
inactive: Potency [1] | Potency [2] | outcome [3] | outcome [4] | outcome [7] | outcome [8] | outcome [9] | outcome [10]

CC(C)OC(=O)C(C(=O)OC(C)C)=C1SC=CS1
inactive: Potency [1] | Potency [2] | outcome [3] | outcome [4] | outcome [7] | outcome [8] | outcome [9] | outcome [10]

O=S(=O)(O)c1ccc(Cl)cc1
inactive: Potency [1] | Potency [2] | outcome [3] | outcome [4] | outcome [5] | outcome [7] | outcome [8] | outcome [9] | outcome [10]

O=C(OOC(=O)c1ccccc1)c1ccccc1
inactive: Potency [1] | Potency [2] | outcome [3] | outcome [4] | Potency [6] | outcome [7] | outcome [8] | outcome [9] | outcome [10]

CCCCCCCCCCCBr
inactive: Potency [1] | Potency [2] | outcome [3] | outcome [4] | outcome [5] | outcome [8] | outcome [9] | outcome [10]

CC(C)C[P+](C)(CC(C)C)CC(C)C
inactive: Potency [1] | Potency [2] | outcome [3] | outcome [4] | outcome [5] | outcome [8] | outcome [9] | outcome [10]

CC(C)(Sc1cc(C(C)(C)C)c(O)c(C(C)(C)C)c1)Sc1cc(C(C)(C)C)c(O)c(C(C)(C)C)c1
inactive: Potency [1] | Potency [2] | outcome [3] | outcome [4] | Potency [6] | fluorescence, % of fluorescein control [8] -0.143% [at 18.6 µM] | fluorescence, % of triamterene [9] -0.428% [at 18.6 µM] | fluorescence, % of fluorescent control [10] -1.27% [at 18.6 µM]

CC(=O)OC1CCC(C(C)(C)C)CC1 (stereo not drawn)
inactive: Potency [1] | Potency [2] | outcome [3] | outcome [4] | outcome [7] | outcome [8] | outcome [9] | outcome [10]

O=C(O)P(=O)(O)O
inactive: Potency [1] | Potency [2] | outcome [3] | outcome [4] | outcome [5] | outcome [7] | outcome [8] | outcome [9] | outcome [10]

CC(CN1CC(=O)NC(=O)C1)N1CC(=O)NC(=O)C1 (stereo not drawn)
active: Potency [1] 11.9 µM
inactive: Potency [2] | outcome [3] | outcome [4] | Potency [6] | outcome [7] | outcome [8] | outcome [9] | outcome [10]

CCCCCC(=O)CC
inactive: Potency [1] | Potency [2] | outcome [3] | outcome [4] | outcome [7] | outcome [8] | outcome [9] | outcome [10]

CCCCOCCCC
inactive: Potency [1] | Potency [2] | outcome [3] | outcome [4] | outcome [5] | outcome [7] | outcome [8] | outcome [9] | outcome [10]

CCOCCOCCOC(C)=O
inactive: Potency [1] | Potency [2] | outcome [3] | outcome [4] | Potency [6] | outcome [7] | outcome [8] | outcome [9] | outcome [10]
